# According to PubChem BioAssay:
# Activity calls are given as the source filed them.
# Legend:
# [1] = adipocyte viability effects, profiling panel, cell-based, 3T3-L1 adipocytes, calcein-AM fluorescence, 48 h, basal (AID 1163); settings: 3T3-L1 adipocytes viability, higher = more signal
# [2] = HepG2 cell viability effects, profiling panel, calcein-AM fluorescence, 48 h, basal (AID 1164); settings: higher = more signal
# [3] = MM1S cell viability effects, profiling panel, calcein-AM fluorescence, 48 h, basal (AID 1165); settings: higher = more signal;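 note: viability of MM1S multiple myeloma cells under basal unstimulated conditions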
# [4] = basal RPMI8226 viability, no added stimulus, profiling panel, cell-based, calcein-AM fluorescence, 48 h, PK04 Diversity Set (AID 1166); settings: RPMI8226 myeloma viability, higher = more signal;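 note: cells grown under basal conditions without added stimulus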
# [5] = basal HepG2 mitochondrial membrane potential changes, profiling panel, cell-based, JC-1 fluorescence, 24 h, 100 nL compound (AID 1167); settings: higher = more signal
# [6] = basal 3T3-L1 adipocyte mitochondrial potential changes, profiling panel, cell-based, JC-1 fluorescence, 3T3-L1 adipocytes, 24 h, 100 nL compound (AID 1168); settings: JC-1 mitochondrial fluorescence, higher = more signal, called active from +8 up or from −8 down
# [7] = basal RPMI8226 mitochondrial membrane potential changes, profiling panel, cell-based, JC-1 fluorescence, 24 h, 100 nL compound (AID 1169); settings: RPMI8226 myeloma, JC-1 mitochondrial potential fluorescence, higher = more signal
# [8] = basal MM1S mitochondrial membrane potential changes, profiling panel, cell-based, JC-1 fluorescence, 24 h, 100 nL compound (AID 1170); settings: higher = more signal
# [9] = A549 lung cancer cell viability effects, profiling panel, resazurin fluorescence, 24 h, PK04 Diversity Set (AID 1171); settings: higher = more signal, called active from +8 up or from −8 down
# [10] = HepG2 liver cancer cell viability effects, profiling panel, resazurin fluorescence, 24 h, PK04 Diversity Set (AID 1172); settings: higher = more signal
# [11] = basal S. cerevisiae growth modulation, no modifier, primary screen, OD600, strain BY4716, 24 h, basal condition (AID 1173); settings: OD600, 24 h, higher = more signal, called active from +8 up or from −8 down
# [12] = MM1S myeloma cell viability, profiling panel, resazurin fluorescence, basal, 24 h, PK04 Diversity Set (AID 1174); settings: higher = more signal, called active from +8 up or from −8 down;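 note: MM1S multiple myeloma cell line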
# [13] = biological target: Dihydroorotate dehydrogenase (quinone), mitochondrial (Plasmodium falciparum (isolate 3D7)) (UniProt Q08210); experiment: PfDHODH enzyme inhibitors, primary screen, biochemical, C-terminal His tag, absorbance 600 nm (AID 1175); settings: DCIP absorbance 600 nm, higher = more signal, called active from +8 up or from −8 down;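 note: recombinant parasite enzyme with a five histidine tag at its C terminus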
# [14] = S. cerevisiae RM11-1a growth modifiers, primary screen, strain RM11-1a, OD600, basal, 24 h (AID 1177); settings: OD600, 24 h, higher = more signal, called active from +8 up or from −8 down;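 note: cultures grown under basal conditions with no added stressor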
# [15] = E. coli acrAB mutant growth effects, primary screen, E. coli filamentation inducers, strain DRC39, OD650, 24 h (AID 1178); settings: higher = more signal, called active from +8 up or from −8 down;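 note: growth measured as culture turbidity by optical density at 650 nm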
# [16] = E. coli acrAB mutant growth effects, primary screen, E. coli filamentation inducers, strain DRC39, OD650, 48 h (AID 1179);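 note: screen aims at cell division blockers that make cells filament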; settings: E. coli DRC39 delta-acrAB growth, higher = more signal, called active from +8 up or from −8 down
# [17] = RPMI8226 myeloma cell viability, profiling panel, resazurin fluorescence, basal, 24 h, PK04 Diversity Set (AID 1180); settings: higher = more signal;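 note: RPMI8826 multiple myeloma cell line at 5000 cells per well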
# [18] = biological target: E3 ubiquitin-protein ligase XIAP (Homo sapiens) (UniProt P98170); experiment: XIAP binders, primary screen, biophysical, small-molecule microarray, fluorescence 635 nm (AID 1181); settings: small-molecule microarray binding, higher = more signal;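 note: score merges 667 nm emission and signal to noise over triplicate slides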
# [19] = tested on: XIP peptide (Xip251-270) binding; experiment: small-molecule binders of XIP peptide, primary screen, biochemical, small-molecule microarray, fluorescence 635/667 nm, 0.1 µg/mL protein (AID 1182); settings: fluorescent protein binding, 635 nm, higher = more signal, called active from +8 up or from −8 down
# XIP peptide (Xip251-270) = experiment: small-molecule binders of XIP peptide, primary screen, biochemical, small-molecule microarray, fluorescence 635/667 nm, 0.5 µg/mL protein (AID 1183); settings: small-molecule microarray binding, fluorescence 635 nm; higher = more signal
# Sequence of E3 ubiquitin-protein ligase XIAP (Homo sapiens) (P98170 whole entry, looked up): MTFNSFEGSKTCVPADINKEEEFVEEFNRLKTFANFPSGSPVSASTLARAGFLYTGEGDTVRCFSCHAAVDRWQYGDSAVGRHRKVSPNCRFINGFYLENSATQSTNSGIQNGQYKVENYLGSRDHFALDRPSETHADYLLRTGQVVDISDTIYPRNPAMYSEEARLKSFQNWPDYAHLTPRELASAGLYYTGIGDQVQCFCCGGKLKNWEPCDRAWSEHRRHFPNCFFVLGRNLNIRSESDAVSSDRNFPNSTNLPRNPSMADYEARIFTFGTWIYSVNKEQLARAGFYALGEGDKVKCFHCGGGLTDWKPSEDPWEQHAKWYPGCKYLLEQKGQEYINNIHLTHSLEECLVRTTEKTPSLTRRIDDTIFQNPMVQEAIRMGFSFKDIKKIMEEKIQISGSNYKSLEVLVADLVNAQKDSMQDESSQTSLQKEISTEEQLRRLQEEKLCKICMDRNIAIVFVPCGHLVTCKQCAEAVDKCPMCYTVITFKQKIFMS
# Sequence of Dihydroorotate dehydrogenase (quinone), mitochondrial (Plasmodium falciparum (isolate 3D7)) (Q08210 whole entry, looked up): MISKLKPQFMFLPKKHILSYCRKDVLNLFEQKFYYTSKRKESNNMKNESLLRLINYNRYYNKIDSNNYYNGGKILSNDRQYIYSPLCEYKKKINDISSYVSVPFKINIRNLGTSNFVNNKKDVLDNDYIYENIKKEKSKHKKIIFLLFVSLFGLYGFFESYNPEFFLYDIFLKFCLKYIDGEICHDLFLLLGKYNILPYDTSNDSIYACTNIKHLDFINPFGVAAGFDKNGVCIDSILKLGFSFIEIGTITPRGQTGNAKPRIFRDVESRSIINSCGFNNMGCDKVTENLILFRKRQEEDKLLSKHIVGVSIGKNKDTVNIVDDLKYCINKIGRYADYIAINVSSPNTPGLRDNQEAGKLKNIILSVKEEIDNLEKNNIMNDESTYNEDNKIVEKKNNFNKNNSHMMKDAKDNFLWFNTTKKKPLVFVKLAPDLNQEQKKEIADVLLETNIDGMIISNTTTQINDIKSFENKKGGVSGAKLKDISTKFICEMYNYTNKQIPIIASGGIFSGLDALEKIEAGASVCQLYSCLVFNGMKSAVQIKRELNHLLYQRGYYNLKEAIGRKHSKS
SMILES,z-score [1],z-score [2],z-score [3],z-score [4],z-score [5],z-score [6],z-score [7],z-score [8],z-score [9],z-score [10],z-score [11],z-score [12],composite z-score [13],z-score [14],z-score [15],z-score [16],z-score [17],composite z-score [18],composite z-score [19],composite z-score (XIP peptide (Xip251-270))
Cc1ccc(N2C(=O)c3ccccc3[C@](C)(C(=O)NC3CC3)[C@@H]2c2ccc(CO)cc2)nc1,0.995,0.0786,0.47,0.442,0.587,-0.73 (inactive),0.36,0.259,1.1 (inactive),0.403,-1.76 (inactive),1.55 (inactive),0.0264 (inactive),-0.224 (inactive),0.256 (inactive),0.143 (inactive),1.51,0.0253,-0.485 (inactive),-0.777
NC(=O)NCC#Cc1ccc2c(c1)[C@]1(C(=O)N2)[C@H](c2ccc(OCCO)cc2)N2[C@H](c3ccccc3)[C@H](c3ccccc3)OC(=O)[C@H]2[C@@H]1C(=O)Nc1nc2ccccc2s1,1.17,-0.348,-0.285,1.55,-3.12,2.65 (inactive),-0.999,-1.68,0.641 (inactive),0.0219,1.44 (inactive),1.33 (inactive),-0.212 (inactive),3.21 (inactive),0.606 (inactive),0.681 (inactive),1.2,-0.0398,0.245 (inactive),-0.587
C=CCC(OC(C)=O)[C@@H]1[C@@H](N(Cc2cc3ccccc3o2)C(=O)c2ccc(-c3ccccc3)cc2)c2cc(OCCCO)ccc2N1C(=O)c1ccc(-c2ccccc2)cc1 (stereo not given in full),0.893,0.249,0.402,-0.777,3.06,0.604 (inactive),-0.557,0.511,1.15 (inactive),0.634,0.18 (inactive),1.28 (inactive),0.192 (inactive),0.975 (inactive),1.47 (inactive),1.07 (inactive),0.996,-0.102,-0.547 (inactive),-0.599
CC(C)C[C@@H]1NC(=O)[C@@]23C(=O)N[C@@H](Cc4ccccc4)C2[C@H](C)[C@@]2(C)O[C@H]2C3/C=C/CC/C=C/CNC(=O)[C@@H](C)NC1=O (stereo not given in full),1.98,-0.309,0.827,-0.386,1.82,0.918 (inactive),-0.205,2.11,-0.613 (inactive),-0.589,-1.92 (inactive),0.603 (inactive),0.596 (inactive),-0.209 (inactive),2.5 (inactive),1.34 (inactive),0.866,-0.227,-0.804 (inactive),-0.0387
O=C(NCc1ccccc1)[C@@H]1c2ccccc2C(=O)N(Cc2ccccc2Cl)[C@H]1c1ccc(CO)cc1,1.23,-0.005,0.138,-0.256,1.99,-0.0174 (inactive),-0.939,-0.0877,1.39 (inactive),0.714,-1.18 (inactive),0.687 (inactive),-1.17 (inactive),-1.44 (inactive),0.392 (inactive),0.123 (inactive),1.63,0.0115,0.188 (inactive),0.819
O=c1n(-c2ccccc2)c(=O)n2n1CC(COc1ccccc1)=C1[C@@H](CCc3ccccc3)OB(O)C[C@@H]12,0.0728,-0.28,-0.0893,-0.364,-0.251,1.31 (inactive),-0.555,0.615,-0.665 (inactive),0.312,-2.19 (inactive),-0.933 (inactive),0.91 (inactive),-0.424 (inactive),2.4 (inactive),1.4 (inactive),-0.672,-0.144,1.45 (inactive),-0.0257
CC(C)(C)OC(=O)CC[C@@]1(C(=O)N2CCOCC2)N=C(c2ccc(OCCCO)cc2)O[C@@H]1c1ccccc1,0.861,-0.215,0.317,0.414,0.652,1.08 (inactive),-0.959,0.609,1.6 (inactive),0.957,0.0776 (inactive),1.43 (inactive),0.464 (inactive),0.732 (inactive),2.19 (inactive),0.869 (inactive),1.53,0.105,1.6 (inactive),-0.326
CC(C)C(=C=CC[C@H](O)c1ccc(OCCO)cc1)C[C@H](O)COCc1ccccc1,0.475,-0.822,-3.38,-3.77,0.296,0.371 (inactive),-0.625,-1.36,0.515 (inactive),0.657,-3.15 (inactive),-1.83 (inactive),-1.09 (inactive),1.04 (inactive),1.35 (inactive),0.883 (inactive),-0.0676,-0.0233,0.941 (inactive),0.0727
CC(C)[Si](C#C[Si](C(C)C)(C(C)C)C(C)C)(O[C@H](C)c1cn([C@H](C)c2ccccc2)nn1)C(C)C,0.517,0.417,-0.908,1.5,2.71,1.94 (inactive),-0.87,0.265,3.13 (inactive),1.3,-0.0779 (inactive),2.34 (inactive),-0.32 (inactive),-1.88 (inactive),2.06 (inactive),0.944 (inactive),2.41,-0.0559,-0.608 (inactive),0.193
C=CCNC(=O)[C@@H]1[C@H]2C(=O)O[C@H](c3ccccc3)[C@H](c3ccccc3)N2[C@H](c2ccc(O)cc2)[C@@]12C(=O)Nc1ccccc12,2.33,0.869,0.306,-2.6,-0.581,0.889 (inactive),-0.824,1.31,0.679 (inactive),-0.696,-0.146 (inactive),0.634 (inactive),-0.132 (inactive),0.87 (inactive),0.874 (inactive),0.634 (inactive),0.812,0.276,0.768 (inactive),0.888
[N-]=[N+]=NCc1ccccc1C[C@@]1(C(=O)NCc2ccccc2)N=C(c2ccc(OCCCO)cc2)O[C@@H]1c1ccccc1,0.904,-1.34,-2.85,-3.02,0.634,0.187 (inactive),-0.876,-0.758,0.507 (inactive),1.72,1.47 (inactive),-0.544 (inactive),-0.112 (inactive),0.971 (inactive),1.61 (inactive),0.407 (inactive),-0.732,-0.0172,0.746 (inactive),-0.409
COc1ccc(/C=C/C(=O)c2cccc(OCC(=O)OC(C)(C)C)c2)cc1,0.934,0.158,-2.97,-2.67,0.528,0.342 (inactive),-0.702,0.656,1.26 (inactive),0.163,-1.39 (inactive),1.11 (inactive),0.131 (inactive),-0.428 (inactive),0.4 (inactive),0.0785 (inactive),1.76,0.0374,0.401 (inactive),0.247
C=C(C(=O)CC[C@H](OC(C)=O)c1ccc(CO)o1)C(C)C,2.11,-1.14,-2.73,-0.639,0.672,2.3 (inactive),-0.378,0.548,-0.158 (inactive),0.0204,-0.273 (inactive),0.0516 (inactive),-0.969 (inactive),-0.487 (inactive),1.63 (inactive),0.359 (inactive),0.739,0.0028,2.48 (inactive),-0.365
CC(C)C(CO)N1C(=O)[C@@H]2[C@H]3C(=O)OCC=C[C@H]3OC23C=CCN(Cc2ccccc2)C(=O)[C@@H]13 (stereo not given in full),0.651,-0.384,0.33,0.0894,0.341,0.232 (inactive),0.159,1.96,-0.077 (inactive),0.25,-1.57 (inactive),0.699 (inactive),-0.429 (inactive),-0.752 (inactive),1.53 (inactive),1.03 (inactive),0.359,0.411,-0.433 (inactive),-1.18
COCCOC(=O)N1C(=O)[C@@]2(c3cc(C#CCNC(N)=O)ccc31)[C@H](C(=O)NC[C@H](O)c1ccccc1)[C@H]1C(=O)O[C@H](c3ccccc3)[C@H](c3ccccc3)N1[C@@H]2c1ccc(O)cc1,0.539,0.315,-0.825,0.987,-0.549,0.962 (inactive),0.161,-0.29,0.0618 (inactive),0.141,-0.331 (inactive),0.751 (inactive),-0.263 (inactive),0.436 (inactive),-0.17 (inactive),0.316 (inactive),1.46,0.166,1.29 (inactive),0.178
C=CCN1C(=O)[C@]2(O[C@H](CCn3cc([C@H](O)c4ccccc4)nn3)[C@@H]([Si](C)(C)c3ccc(OC)cc3)[C@@H]2C)c2cc(N3CCOC3=O)ccc21,3.08,-0.812,-1.98,-2.86,3.15,2.62 (inactive),-0.906,-0.286,-2.25 (inactive),-1.22,-0.506 (inactive),-0.72 (inactive),-0.175 (inactive),0.58 (inactive),1.84 (inactive),1.06 (inactive),-1.23,-0.0721,0.865 (inactive),-0.0533
COc1c(C)cc(-c2cc3c(c(CCc4ccccc4)n2)[Si](C(C)C)(C(C)C)OC3)cc1C,1.27,-0.277,-1.5,0.0965,-2.26e-05,0.334 (inactive),0.667,0.168,1.38 (inactive),1.64,-0.966 (inactive),1.93 (inactive),-0.545 (inactive),-1.43 (inactive),1.75 (inactive),1.08 (inactive),1.37,-0.172,0.461 (inactive),-0.436
CC(C)(C)OC(=O)CC[C@]1(C(=O)NCc2ccccc2)COC(c2ccc(OCCCO)cc2)=N1,0.978,-0.346,0.614,0.554,-0.0474,0.186 (inactive),-0.291,0.931,1.72 (inactive),0.931,-1.67 (inactive),1.65 (inactive),-1.28 (inactive),-1.23 (inactive),1.38 (inactive),0.233 (inactive),1.57,0.141,1.45 (inactive),0.0144
